Screen size: about 13,000 compounds; about 3,200 (25%) showed an effect of 50% or more. This is one part of the list.

The subject of this test is P. falciparum stage V gametocytes. Also on record: BacTiter-Glo ATP luminescence viability of purified stage V gametocytes in 384-well plates, per cent inhibition versus DMSO. Conditions: 48 h, 5 µM; inhibitor.
The term % Inhibition denotes the drop in the measured response relative to a control, in per cent. Take `COc1cccc(CNC[C@@H](O)[C@H](Cc2ccccc2)NC(=O)c2cc3c4c(c2)c(C(C)C)cn4CCS(=O)(=O)N3C)c1` [TCMDC-135536]: the “% Inhibition” value was 25%.

In the case of `CCn1cc(C(=O)O)c(=O)c2cc(F)c(N3CCN(S(=O)(=O)c4ccc(N)cc4)CC3)cc21` [TCMDC-125809], the “% Inhibition” value is on record as 2.438%. The value for `Cc1cc(N[C@@H](Cc2ccccc2)C(=O)NCCc2ccccc2)nc(NCCc2ccccc2)n1` [TCMDC-134776] was 144.5%.

`O=S(=O)(c1cccc(Cl)c1F)N(CCC(O)(C(F)(F)F)C(F)(F)F)Cc1cccc(O)c1` [TCMDC-133479]: the “% Inhibition” value is 57.98%.

`COc1cc(-c2nc3ccc(N4CCN(C)CC4)cc3[nH]2)cc(OC)c1OC` [TCMDC-124585]: the “% Inhibition” value was -16.2%. The value for `CCN(CC)CCCC(C)Nc1c2ccccc2nc2ccc3ccccc3c12` (stereo not drawn) [TCMDC-137518] was 45.6%; that for `CC(C)c1sc(N2CCN(C)CC2)nc1C(=O)NCCc1cccc(Cl)c1` [TCMDC-134297] was 6.593%.

Turning to `O=C(NC1CCN(Cc2ccsc2)CC1)c1ccc(-c2cccc(C(F)(F)F)c2)s1` [TCMDC-134366], the “% Inhibition” value is on record as 17.83%.

With `Cc1cc(N2CCCCC2)nc2ccc(NC(=O)c3cncc(Br)c3)cc12` [TCMDC-124421], the “% Inhibition” value is listed as 17.06%. With `FC(F)(F)c1ccc2[nH]c(-c3ccc(-c4cccc(CN5CCC(CCN6CCCCC6)CC5)c4)cc3)nc2c1` [TCMDC-133941] the figure was 100.4%; with `O=C(Nc1ccccc1)N(Cc1cccc(-c2ccc(CNCCc3ccccc3)cc2)c1)C1CCN(Cc2ccccc2)CC1` [TCMDC-140588], 106.9%; with `O=C(NCc1ccc(Cl)c(Cl)c1)c1ccc(-c2nc3ccc(Cl)cc3[nH]2)cc1` [TCMDC-140441], 19.73%. The value for `O=C(/C=C/c1ccc(Cl)c(Cl)c1)NC1C2CCC1CC(CN1CCC(c3c[nH]c4ccccc34)CC1)C2` (stereo not drawn) [TCMDC-139811] was 36.93%; that for `Cc1ccc(N2CCN(C(=O)c3cccc(-c4cncc5nc(-c6ccco6)n(C)c45)c3)CC2)nc1` [TCMDC-134992] was -10.32%. The value for `COc1c(CCNCCCCNCCc2cc(Cl)c3ccccc3c2OC)cc(Cl)c2ccccc12` [TCMDC-137869] was 105.2%; that for `Cc1ccc2nc(/C=C/c3cccc4cc[nH]c34)[nH]c2c1` [TCMDC-138896] was 83.23%; that for `CN(C)CCCN1CCN(C(=O)c2cc3cc(-c4ccccc4)ccc3n2S(=O)(=O)c2ccccc2)CC1` [TCMDC-139103] was 17.27%. Consider `CN(C)CCCn1cncc1-c1ccc2ncnc(Nc3ccc4c(cnn4Cc4ccccc4)c3)c2c1` [TCMDC-138087], for which the “% Inhibition” value was determined as -19.79%.

With `CCCCCN=C(N)N/N=C/c1c[nH]c2ccc(OC)cc12` [TCMDC-125887], the “% Inhibition” value worked out at 106.4%. The value for `c1ccc2c(C3CCN(CCCCOc4ccc5c(c4)CCN(CC4CC4)CC5)CC3)c[nH]c2c1` [TCMDC-136244] was 103.6%; that for `Cc1cc(CN2CCC(C(=O)Nc3ccc(-c4nc5ccccc5[nH]4)cc3)CC2)oc1C` [TCMDC-124612] was -34.2%. The value for `c1ccc2c(NCCCCCCCCCNc3ccnc4ccccc34)ccnc2c1` [TCMDC-137750] was 102.2%. The value for `COc1cc2nc(NCCc3ccccc3)nc(NCc3cnn(C)c3C)c2cc1OC` [TCMDC-135459] was 100.1%; that for `Cc1cccc(C)c1CNc1cccc(-c2nc(C)c(C)[nH]2)c1` [TCMDC-133434] was -88.3%.

Take `CCOc1c(OC)ccc2c1CCN(CCN1CCC(CNC(=O)c3ccc(-c4ccc(C(F)(F)F)cc4)cc3)CC1)C2` [TCMDC-138806]: the “% Inhibition” value is listed as 11.85%. For `Cc1ccccc1C1CCN(c2ncc(C(=O)Nc3ccccc3)cc2Cl)CC1` [TCMDC-134630], the “% Inhibition” value is reported as -30.75%. Turning to `CC1(C)NC(N)=NC(=N)N1OCc1ccc2ccccc2c1CON1C(=N)N=C(N)NC1(C)C` [TCMDC-131631], the “% Inhibition” value came out at -34.98%. Turning to `OCCN1CCN(Cc2ccc(-c3cccc(-c4nc5ccccc5[nH]4)c3)cc2)CC1` [TCMDC-132540], the “% Inhibition” value is 6.462%. Take `O=C(Nc1cccc(-c2csc(NC(=O)c3ccc4ccccc4c3)n2)c1)c1ccc2ccccc2c1` [TCMDC-124033]: the “% Inhibition” value is -5.611%. With `CCCCOc1c(CCNCCCCNCCc2cc(OC)c3ccccc3c2OCCCC)cc(OC)c2ccccc12` [TCMDC-137848] the figure was 124.7%. The value for `CN(C)CCCNc1ccnc2cc(Cl)ccc12` [TCMDC-123919] was 17.18%; that for `COc1ccc(OCC(O)CN(Cc2ccccc2OC)C(=O)Nc2ccc(Br)cc2)cc1` (stereo not drawn) [TCMDC-141494] was 25.96%.

On to `CNC(=O)c1ccc2nc(-c3ccc(-c4ccccc4)cc3)n(CC3CCN(CC4CCCC4)CC3)c2c1` [TCMDC-136523], for which the “% Inhibition” value is 25.32%.

Consider `Cc1ccc(Cn2ncc(NC3CCNCC3)c(Cl)c2=O)cc1NC(=O)Nc1ccc(-c2ccccc2)cc1` [TCMDC-141929], for which the “% Inhibition” value is 95.66%.

On to `Cc1ccc(OC2CCN(c3ccc(C(=O)NC4CC4)cn3)CC2)cc1` [TCMDC-134059], for which the “% Inhibition” value amounted to 7.555%.

For the compound `CS(=O)(=O)c1ccc(CNCc2ccc(-c3ccc(-c4nc5cc(C(F)(F)F)ccc5[nH]4)cc3)cc2)cc1.O=C(O)C(F)(F)F` [TCMDC-132901], the “% Inhibition” value is listed as -22.07%.

On to `Nc1ccc2[nH]cc(C3CCN(CC4CCN(C(=O)/C=C/c5ccc(Cl)c(Cl)c5)CC4)CC3)c2n1` [TCMDC-140061], for which the “% Inhibition” value is 100.1%. With `COc1ccc(NC(=O)[C@H](Cc2ccccc2)Nc2cc(C)nc(NCCc3ccccn3)n2)cc1` [TCMDC-134746] the figure was 109.1%; with `O=C(NCCc1ccc(Cl)c(Cl)c1)c1ccc(CNC(=O)c2ccc(O)c(-c3ccc(Cl)c(Cl)c3)c2)cc1` [TCMDC-140872], 8.428%; with `CCc1nc(N)nc(N)c1-c1ccc(C(C)C)cc1` [TCMDC-137368], 11.22%. With `Cc1cccc2nc(-c3ccc(-c4ccc(CN5CCOCC5)cc4)cc3)[nH]c12.O=C(O)C(F)(F)F` [TCMDC-133825] the figure was 20.49%; with `Cc1cccc2nc(-c3ccc(-c4ccc(CN5CCN(c6cnccn6)CC5)cc4)s3)[nH]c12.O=C(O)C(F)(F)F` [TCMDC-133900], 28.24%; with `COc1ccc2cc(-c3nc(-c4c(Cl)cccc4Cl)[nH]c3-c3ccnc(NCCC4CCCN4C)c3)ccc2c1` (stereo not drawn) [TCMDC-141248], 70.07%. With `O=C(Nc1ccc(NC2=NCCN2)cc1)c1ccc(C(=O)Nc2ccc(NC3=NCCN3)cc2)cc1` [TCMDC-137799] the figure was 30.06%; with `CCN(CC)CCN(Cc1ccc(-c2ccc(C(F)(F)F)cc2)cc1)C(=O)Cn1cc(Cc2cnn(C)c2)c(=O)nc1/C=C/c1cccc(F)c1F` [TCMDC-140964], 99.53%.

With `Cc1ccc2nc(C)cc(NN=Cc3cccc(F)c3)c2c1` [TCMDC-142066], the “% Inhibition” value was 30.79%. The value for `COc1ccc(CCN2CCC(NCc3cccc(N(C)C)c3)CC2)cc1` [TCMDC-124991] was -14.2%.

Take `CCN(CCCN1CCCCC1)c1cc(C)nc(Nc2ccc(OC)cc2)n1` [TCMDC-132430]: the “% Inhibition” value came to -5.018%.

`CCN1CCCC1CNC(=O)c1cc2c(-c3ccc(Cl)cc3)nn(C)c2s1` (stereo not drawn) [TCMDC-123579]: the “% Inhibition” value was determined as 67.12%. With `Cc1nnsc1C(=O)Nc1cccc(-c2cccc(-c3nc4ccccc4[nH]3)c2)c1` [TCMDC-137078] the figure was 82.4%; with `CCCCCCCCCn1c(NCc2cc(Cl)ccc2O)nc2ccccc21` [TCMDC-123817], -10.34%; with `Nc1ccc2nc(C=Cc3ccccc3)[nH]c2c1` [TCMDC-124430], 29.38%. With `Cc1nc(Nc2cc(Cl)ccc2O)nc(Nc2cc(Cl)ccc2O)c1[N+](=O)[O-]` [TCMDC-125765] the figure was -25.8%. On to `CCOc1c(N2CCN(CCCCNC(=O)c3ccc(NC(=O)c4ccc(Cl)cc4)cc3)CC2)ccc2ccccc12` [TCMDC-138522], for which the “% Inhibition” value is on record as 6.305%. The value for `COc1ccc2nc3cc(Cl)ccc3c(NCc3ccccc3)c2c1.Cl` [TCMDC-137663] was -68.8%. With `CCNc1cc(C(=O)N[C@@H](Cc2ccccc2)[C@H](O)CNC2CCCC2)cc(N2CCCC2=O)c1` [TCMDC-138844] the figure was 16.89%. With `CC(C)C1=CC(=NOS(=O)(=O)c2ccccc2)C=C(C(C)C)C1=O` [TCMDC-124172] the figure was -30.75%; with `Cc1cccc2[nH]c(-c3cccc(-c4ccc(NC(=O)CCc5cnc[nH]5)cc4)c3)nc12` [TCMDC-132159], -12.17%; with `CNc1ccc(CNCc2ccc(-c3ccc(-c4nc5ccc(F)cc5[nH]4)cc3)cc2)cc1` [TCMDC-132980], -78.33%. For `NC(=O)c1ccccc1OCC(=O)Nc1cccc(-c2ccc(-c3nc4ccc(C(F)(F)F)cc4[nH]3)cc2)c1` [TCMDC-132132], the “% Inhibition” value is recorded as -3.438%. The value for `NOCCCCOc1ccc(Br)cc1` [TCMDC-131760] was 15.82%.

In the case of `C=CCN(c1ccc(OC)cc1)S(=O)(=O)c1ccc(Cl)c(C(=O)Nc2cccc(C#N)c2)c1` [TCMDC-123716], the “% Inhibition” value worked out at -20.14%. Regarding `Cc1ccccc1C1CCN(c2ccc(C(=O)NC3CC3)cn2)CC1` [TCMDC-134592], the “% Inhibition” value is reported as 24.07%.

These data come from paper PMC4552634, “A New Set of Chemical Starting Points with Plasmodium falciparum Transmission-Blocking Potential for Antimalarial Drug Discovery” (PLoS ONE, 2015).
